# Paper PMC7862700, “An all-to-all approach to the identification of sequence-specific readers for epigenetic DNA modifications on cytosine”
# How the values were obtained:
# Experiment in all cases: DAPPL (digital affinity profiling via proximity ligation, sequencing); 10 mM Tris-HCl pH 7.5, 50 mM NaCl, 1 mM DTT, 4% glycerol, room temperature, 30 min; GST-TFs on glutathione beads, 16-mer random dsDNA library, 0.1% formaldehyde crosslink after washing; high values mean tight binding
# FEV = biological target: T1, FEV (Homo sapiens, UniProt Q99581 1-238); conditions: protein: recombinant; tags: N-terminal GST; dsDNA, one strand shown
# T1 sequence: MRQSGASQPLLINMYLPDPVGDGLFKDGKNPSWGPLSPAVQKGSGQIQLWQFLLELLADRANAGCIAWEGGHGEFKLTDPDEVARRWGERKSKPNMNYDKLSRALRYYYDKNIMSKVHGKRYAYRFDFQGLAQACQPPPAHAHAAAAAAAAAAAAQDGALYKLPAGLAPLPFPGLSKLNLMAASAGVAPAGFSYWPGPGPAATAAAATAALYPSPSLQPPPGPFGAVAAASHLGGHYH
# How it was run: (§1)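 Beads coated with glutathione captured GST-fused human transcription factors that had been expressed in yeast, and the factors were then given DNA barcodes and pooled with a tag-only sample. The pools were incubated with 200 nmole of a random double-stranded 16-mer DNA library in Tris/NaCl/DTT/glycerol buffer for 30 min at room temperature, washed, crosslinked with 0.1% formaldehyde and proximity-ligated with BsaI/T4 ligase at 37 °C for 1 h. PCR amplification and Illumina NextSeq500 sequencing came last. Binding signal is each hexamer's read frequency for a factor divided by its frequency for the tag-only sample.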
# ETV5 = ETV5 (Homo sapiens, UniProt P41161 1-510); conditions: protein: recombinant; tags: N-terminal GST; dsDNA, one strand shown
# ETV5, sequence (P41161 whole entry): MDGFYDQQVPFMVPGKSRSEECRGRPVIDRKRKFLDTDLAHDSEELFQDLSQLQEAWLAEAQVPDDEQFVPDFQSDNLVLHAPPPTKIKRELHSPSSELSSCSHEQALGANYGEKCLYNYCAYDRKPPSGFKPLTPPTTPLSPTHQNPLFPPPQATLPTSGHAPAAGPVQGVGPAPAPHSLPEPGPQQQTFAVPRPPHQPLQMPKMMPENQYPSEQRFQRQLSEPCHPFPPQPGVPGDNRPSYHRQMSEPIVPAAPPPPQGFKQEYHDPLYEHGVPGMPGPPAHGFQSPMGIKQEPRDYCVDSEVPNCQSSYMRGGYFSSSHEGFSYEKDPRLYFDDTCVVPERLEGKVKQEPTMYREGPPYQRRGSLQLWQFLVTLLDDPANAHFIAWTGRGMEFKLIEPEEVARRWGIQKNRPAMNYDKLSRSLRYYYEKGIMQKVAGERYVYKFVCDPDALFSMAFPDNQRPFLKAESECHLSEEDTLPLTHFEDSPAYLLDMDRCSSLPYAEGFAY
# How it was run: as §1
# HSF1 = HSF1 (Homo sapiens, UniProt Q00613 1-529); conditions: protein: recombinant; tags: N-terminal GST; chain copies: 3; dsDNA, one strand shown
# HSF1, sequence (Q00613 whole entry): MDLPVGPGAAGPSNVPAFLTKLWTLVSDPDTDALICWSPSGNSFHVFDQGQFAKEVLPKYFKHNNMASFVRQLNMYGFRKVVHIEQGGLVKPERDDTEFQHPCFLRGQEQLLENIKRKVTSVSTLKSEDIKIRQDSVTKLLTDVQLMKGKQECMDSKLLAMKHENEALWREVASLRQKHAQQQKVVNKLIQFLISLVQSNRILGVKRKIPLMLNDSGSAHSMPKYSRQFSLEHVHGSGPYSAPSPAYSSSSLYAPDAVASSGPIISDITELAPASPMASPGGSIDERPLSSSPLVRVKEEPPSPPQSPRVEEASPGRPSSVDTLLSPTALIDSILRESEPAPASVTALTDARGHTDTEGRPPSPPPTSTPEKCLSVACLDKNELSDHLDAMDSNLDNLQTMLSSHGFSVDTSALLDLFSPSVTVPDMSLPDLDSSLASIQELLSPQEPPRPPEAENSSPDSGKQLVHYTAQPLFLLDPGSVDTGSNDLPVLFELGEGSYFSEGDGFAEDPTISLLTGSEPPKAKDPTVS
# How it was run: as §1
# SPIC = biological target: T2, SPIC (Homo sapiens, UniProt Q8N5J4 1-248); conditions: protein: recombinant; tags: N-terminal GST; dsDNA, one strand shown
# T2 sequence: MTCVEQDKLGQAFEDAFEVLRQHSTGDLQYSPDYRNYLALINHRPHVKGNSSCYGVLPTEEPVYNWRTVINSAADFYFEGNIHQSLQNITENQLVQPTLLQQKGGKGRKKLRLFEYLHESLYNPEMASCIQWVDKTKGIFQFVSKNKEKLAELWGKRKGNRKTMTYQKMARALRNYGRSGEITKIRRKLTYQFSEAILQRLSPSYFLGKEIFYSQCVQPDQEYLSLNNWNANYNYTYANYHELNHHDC
# How it was run: as §1
# ELF4 = ELF4 (Homo sapiens, UniProt Q99607 1-663); conditions: protein: recombinant; tags: N-terminal GST; dsDNA, one strand shown
# ELF4, sequence (Q99607 whole entry): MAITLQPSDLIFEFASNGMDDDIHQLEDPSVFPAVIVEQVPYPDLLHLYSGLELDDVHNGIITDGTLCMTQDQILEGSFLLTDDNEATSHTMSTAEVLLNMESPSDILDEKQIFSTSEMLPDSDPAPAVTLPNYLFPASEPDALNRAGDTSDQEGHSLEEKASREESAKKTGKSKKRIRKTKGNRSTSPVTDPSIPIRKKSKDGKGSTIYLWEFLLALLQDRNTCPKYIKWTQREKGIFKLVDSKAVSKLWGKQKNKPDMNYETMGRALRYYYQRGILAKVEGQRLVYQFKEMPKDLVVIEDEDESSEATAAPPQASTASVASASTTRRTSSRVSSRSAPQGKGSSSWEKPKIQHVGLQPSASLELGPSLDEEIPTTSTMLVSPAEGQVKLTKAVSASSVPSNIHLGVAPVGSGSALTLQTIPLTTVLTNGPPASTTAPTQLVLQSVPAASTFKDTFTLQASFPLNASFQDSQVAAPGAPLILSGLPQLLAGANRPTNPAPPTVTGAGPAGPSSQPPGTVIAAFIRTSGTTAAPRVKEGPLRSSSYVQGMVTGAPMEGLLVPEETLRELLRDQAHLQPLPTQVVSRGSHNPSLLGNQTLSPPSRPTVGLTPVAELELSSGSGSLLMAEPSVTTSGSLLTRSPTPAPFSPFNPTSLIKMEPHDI
# How it was run: as §1
# ELK4 = biological target: T3, ELK4 (Homo sapiens, UniProt P28324-2 1-405); conditions: protein: recombinant; tags: N-terminal GST; dsDNA, one strand shown
# T3 sequence: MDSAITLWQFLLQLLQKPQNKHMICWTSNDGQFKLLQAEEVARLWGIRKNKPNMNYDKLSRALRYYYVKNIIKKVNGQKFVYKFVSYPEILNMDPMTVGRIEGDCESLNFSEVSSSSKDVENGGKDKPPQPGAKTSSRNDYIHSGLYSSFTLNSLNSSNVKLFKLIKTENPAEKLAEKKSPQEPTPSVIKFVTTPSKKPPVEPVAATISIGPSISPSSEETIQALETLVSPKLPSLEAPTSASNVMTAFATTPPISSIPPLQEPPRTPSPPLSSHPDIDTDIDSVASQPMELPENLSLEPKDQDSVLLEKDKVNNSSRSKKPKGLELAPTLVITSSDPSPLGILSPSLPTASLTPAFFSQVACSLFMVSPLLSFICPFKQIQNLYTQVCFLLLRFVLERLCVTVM
# How it was run: as §1
# ETV2 = biological target: T4, ETV2 (Homo sapiens, UniProt O00321 1-342); conditions: protein: recombinant; tags: N-terminal GST; dsDNA, one strand shown
# T4 sequence: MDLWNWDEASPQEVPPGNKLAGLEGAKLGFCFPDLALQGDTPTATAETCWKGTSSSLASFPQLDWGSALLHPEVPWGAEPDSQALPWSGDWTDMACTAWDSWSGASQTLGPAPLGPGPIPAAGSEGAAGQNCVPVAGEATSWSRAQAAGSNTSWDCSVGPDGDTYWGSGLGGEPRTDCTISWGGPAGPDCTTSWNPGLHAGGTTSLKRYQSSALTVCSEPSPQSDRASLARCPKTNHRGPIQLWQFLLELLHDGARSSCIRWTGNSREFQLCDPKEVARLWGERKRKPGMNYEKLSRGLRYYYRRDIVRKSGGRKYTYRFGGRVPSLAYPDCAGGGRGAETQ
# How it was run: as §1
# ELF3 = biological target: T5, ELF3 (Homo sapiens, UniProt P78545 1-371); conditions: protein: recombinant; tags: N-terminal GST; dsDNA, one strand shown
# T5 sequence: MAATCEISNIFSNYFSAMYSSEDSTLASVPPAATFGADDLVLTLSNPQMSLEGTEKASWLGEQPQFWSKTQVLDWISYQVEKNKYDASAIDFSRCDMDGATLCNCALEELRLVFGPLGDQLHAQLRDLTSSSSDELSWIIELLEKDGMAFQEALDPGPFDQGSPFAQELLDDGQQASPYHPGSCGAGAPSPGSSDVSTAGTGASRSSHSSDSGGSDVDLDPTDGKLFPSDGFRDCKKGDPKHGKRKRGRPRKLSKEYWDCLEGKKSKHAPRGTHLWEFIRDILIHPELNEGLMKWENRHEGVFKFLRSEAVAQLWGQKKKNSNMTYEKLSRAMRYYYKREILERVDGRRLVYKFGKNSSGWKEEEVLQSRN
# How it was run: as §1
# CRX = CRX (Homo sapiens, UniProt O43186 1-299); conditions: protein: recombinant; tags: N-terminal GST; dsDNA, one strand shown
# CRX, sequence (O43186 whole entry): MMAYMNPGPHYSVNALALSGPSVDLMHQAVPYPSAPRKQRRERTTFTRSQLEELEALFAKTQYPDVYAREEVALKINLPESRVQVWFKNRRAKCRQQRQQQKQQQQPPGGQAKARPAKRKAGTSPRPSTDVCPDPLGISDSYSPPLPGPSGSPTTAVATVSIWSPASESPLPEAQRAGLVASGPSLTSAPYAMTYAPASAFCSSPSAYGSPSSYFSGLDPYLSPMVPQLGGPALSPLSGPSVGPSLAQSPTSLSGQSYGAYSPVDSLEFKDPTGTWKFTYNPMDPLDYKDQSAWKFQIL
# How it was run: as §1
# ETV1 = ETV1 (Homo sapiens, UniProt P50549 1-477); conditions: protein: recombinant; tags: N-terminal GST; dsDNA, one strand shown
# ETV1, sequence (P50549 whole entry): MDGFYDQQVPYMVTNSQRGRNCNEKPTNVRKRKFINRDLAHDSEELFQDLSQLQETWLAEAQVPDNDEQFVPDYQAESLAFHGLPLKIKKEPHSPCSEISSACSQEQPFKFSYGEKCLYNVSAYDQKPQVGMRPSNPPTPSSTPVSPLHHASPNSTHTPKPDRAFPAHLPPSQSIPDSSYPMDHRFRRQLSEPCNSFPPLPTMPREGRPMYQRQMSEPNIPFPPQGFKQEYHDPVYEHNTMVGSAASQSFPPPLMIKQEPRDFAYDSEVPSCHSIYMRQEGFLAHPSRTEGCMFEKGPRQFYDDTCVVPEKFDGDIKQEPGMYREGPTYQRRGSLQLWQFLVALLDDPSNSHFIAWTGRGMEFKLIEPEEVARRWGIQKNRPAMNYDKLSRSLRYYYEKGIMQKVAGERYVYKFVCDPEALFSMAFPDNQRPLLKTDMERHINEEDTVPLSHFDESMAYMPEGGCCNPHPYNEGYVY
# How it was run: as §1
# ERF = biological target: T6, ERF (Homo sapiens, UniProt P50548 1-548); conditions: protein: recombinant; tags: N-terminal GST; dsDNA, one strand shown
# T6 sequence: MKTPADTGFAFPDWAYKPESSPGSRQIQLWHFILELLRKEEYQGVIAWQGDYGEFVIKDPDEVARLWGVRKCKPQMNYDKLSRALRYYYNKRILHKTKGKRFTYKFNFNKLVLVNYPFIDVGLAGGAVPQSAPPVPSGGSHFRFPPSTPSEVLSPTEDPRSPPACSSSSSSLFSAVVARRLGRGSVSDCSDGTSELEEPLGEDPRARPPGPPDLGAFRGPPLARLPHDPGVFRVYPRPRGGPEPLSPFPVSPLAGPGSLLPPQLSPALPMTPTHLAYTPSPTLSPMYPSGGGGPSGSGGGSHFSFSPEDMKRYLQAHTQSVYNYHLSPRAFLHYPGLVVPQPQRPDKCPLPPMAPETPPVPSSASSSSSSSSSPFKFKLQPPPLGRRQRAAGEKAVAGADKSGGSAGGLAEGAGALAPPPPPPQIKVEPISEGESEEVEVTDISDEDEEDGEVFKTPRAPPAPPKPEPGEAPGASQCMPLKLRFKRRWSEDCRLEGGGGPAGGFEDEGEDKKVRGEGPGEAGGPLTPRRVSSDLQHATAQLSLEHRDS
# How it was run: as §1
# ETV3L = biological target: T7, ETV3L (Homo sapiens, UniProt Q6ZN32 1-361); conditions: protein: recombinant; tags: N-terminal GST; dsDNA, one strand shown
# T7 sequence: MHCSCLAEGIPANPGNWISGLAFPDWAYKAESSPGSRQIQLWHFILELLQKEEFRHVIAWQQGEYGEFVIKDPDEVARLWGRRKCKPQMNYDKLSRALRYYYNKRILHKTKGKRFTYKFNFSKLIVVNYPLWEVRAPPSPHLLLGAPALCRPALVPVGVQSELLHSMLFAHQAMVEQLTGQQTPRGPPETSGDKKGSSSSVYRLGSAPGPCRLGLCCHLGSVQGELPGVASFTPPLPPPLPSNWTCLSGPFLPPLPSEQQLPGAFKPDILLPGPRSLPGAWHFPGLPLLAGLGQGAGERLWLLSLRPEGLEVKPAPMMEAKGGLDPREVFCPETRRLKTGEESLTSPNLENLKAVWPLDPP
# How it was run: as §1
# ETS2 = biological target: T8, ETS2 (Homo sapiens, UniProt P15036 1-469); conditions: protein: recombinant; tags: N-terminal GST; dsDNA, one strand shown
# T8 sequence: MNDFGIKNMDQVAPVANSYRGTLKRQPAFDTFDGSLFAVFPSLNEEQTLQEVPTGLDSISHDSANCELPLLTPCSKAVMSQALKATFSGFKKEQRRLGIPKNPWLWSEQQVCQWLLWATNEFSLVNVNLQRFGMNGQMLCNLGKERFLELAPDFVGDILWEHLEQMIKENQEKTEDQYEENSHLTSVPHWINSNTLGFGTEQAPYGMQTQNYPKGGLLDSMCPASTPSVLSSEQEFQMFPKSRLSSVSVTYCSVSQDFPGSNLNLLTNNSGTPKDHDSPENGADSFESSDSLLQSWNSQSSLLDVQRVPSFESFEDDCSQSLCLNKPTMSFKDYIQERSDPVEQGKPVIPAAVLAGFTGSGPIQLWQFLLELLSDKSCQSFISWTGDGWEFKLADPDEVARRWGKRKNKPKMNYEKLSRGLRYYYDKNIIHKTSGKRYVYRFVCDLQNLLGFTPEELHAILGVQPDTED
# How it was run: as §1
# SPDEF = biological target: T9, SPDEF (Homo sapiens, UniProt O95238 1-335); conditions: protein: recombinant; tags: N-terminal GST; dsDNA, one strand shown
# T9 sequence: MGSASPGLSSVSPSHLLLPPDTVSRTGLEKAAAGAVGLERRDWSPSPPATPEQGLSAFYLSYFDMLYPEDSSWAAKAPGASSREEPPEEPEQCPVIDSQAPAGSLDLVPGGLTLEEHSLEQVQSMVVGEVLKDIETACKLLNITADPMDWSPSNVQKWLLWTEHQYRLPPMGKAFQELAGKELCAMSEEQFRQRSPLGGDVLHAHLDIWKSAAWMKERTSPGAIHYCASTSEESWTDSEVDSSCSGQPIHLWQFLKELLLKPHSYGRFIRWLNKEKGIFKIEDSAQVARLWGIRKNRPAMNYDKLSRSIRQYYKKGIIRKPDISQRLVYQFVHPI
# How it was run: as §1
# ETV7 = biological target: T10, ETV7 (Homo sapiens, UniProt Q9Y603 1-341); conditions: protein: recombinant; tags: N-terminal GST; dsDNA, one strand shown
# T10 sequence: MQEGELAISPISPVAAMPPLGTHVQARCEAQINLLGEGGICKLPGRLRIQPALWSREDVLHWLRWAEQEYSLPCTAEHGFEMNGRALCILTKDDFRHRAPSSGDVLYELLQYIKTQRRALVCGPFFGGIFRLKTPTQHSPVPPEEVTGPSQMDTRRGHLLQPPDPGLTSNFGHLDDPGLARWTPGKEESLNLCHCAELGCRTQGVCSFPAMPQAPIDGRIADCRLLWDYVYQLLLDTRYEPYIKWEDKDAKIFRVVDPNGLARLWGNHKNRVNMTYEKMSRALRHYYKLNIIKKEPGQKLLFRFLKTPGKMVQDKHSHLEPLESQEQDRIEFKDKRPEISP
# How it was run: as §1
# ELF5 = biological target: T11, ELF5 (Homo sapiens, UniProt Q9UKW6-2 1-255); conditions: protein: recombinant; tags: N-terminal GST; dsDNA, one strand shown
# T11 sequence: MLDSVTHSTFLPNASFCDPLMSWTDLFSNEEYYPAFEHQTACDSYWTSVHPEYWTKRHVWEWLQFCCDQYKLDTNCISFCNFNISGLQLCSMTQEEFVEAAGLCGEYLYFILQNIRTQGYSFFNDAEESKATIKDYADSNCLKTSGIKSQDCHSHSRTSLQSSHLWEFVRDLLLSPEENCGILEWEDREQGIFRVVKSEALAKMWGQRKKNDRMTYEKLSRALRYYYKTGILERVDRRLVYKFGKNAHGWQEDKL
# How it was run: as §1
# ETV3 = biological target: T12, ETV3 (Homo sapiens, UniProt P41162-2 1-143); conditions: protein: recombinant; tags: N-terminal GST; dsDNA, one strand shown
# T12 sequence: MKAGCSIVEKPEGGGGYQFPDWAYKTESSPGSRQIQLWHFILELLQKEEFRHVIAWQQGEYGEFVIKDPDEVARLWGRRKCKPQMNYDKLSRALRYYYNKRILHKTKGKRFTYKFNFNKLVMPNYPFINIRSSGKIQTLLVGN
# How it was run: as §1
# ETV6 = ETV6 (Homo sapiens, UniProt P41212 1-452); conditions: protein: recombinant; tags: N-terminal GST; dsDNA, one strand shown
# ETV6, sequence (P41212 whole entry): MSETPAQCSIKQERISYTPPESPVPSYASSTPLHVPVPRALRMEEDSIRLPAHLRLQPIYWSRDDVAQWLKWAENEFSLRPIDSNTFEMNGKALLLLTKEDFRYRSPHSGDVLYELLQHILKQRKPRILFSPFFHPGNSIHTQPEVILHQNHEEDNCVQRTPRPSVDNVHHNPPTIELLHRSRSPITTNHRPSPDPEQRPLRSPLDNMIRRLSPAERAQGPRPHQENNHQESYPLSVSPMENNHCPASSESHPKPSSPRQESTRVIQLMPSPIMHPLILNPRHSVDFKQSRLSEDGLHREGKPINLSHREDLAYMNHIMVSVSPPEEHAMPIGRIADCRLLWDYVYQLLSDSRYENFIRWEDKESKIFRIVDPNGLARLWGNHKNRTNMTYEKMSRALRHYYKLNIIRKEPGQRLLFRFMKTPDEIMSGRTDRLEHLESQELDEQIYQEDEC
# How it was run: as §1
sequence,measurement,setting,value
TTAAGT,binding signal,FEV,"1.11 fold enrichment (6-mer frequency, TF over GST control)"
same,binding signal,ETV5,"1.15 fold enrichment (6-mer frequency, TF over GST control)"
same,binding signal,HSF1,"2 fold enrichment (6-mer frequency, TF over GST control)"
same,binding signal,SPIC,"1.25 fold enrichment (6-mer frequency, TF over GST control)"
same,binding signal,ELF4,"1.16 fold enrichment (6-mer frequency, TF over GST control)"
same,binding signal,ELK4,"1.03 fold enrichment (6-mer frequency, TF over GST control)"
same,binding signal,ETV2,"1.14 fold enrichment (6-mer frequency, TF over GST control)"
same,binding signal,ELF3,"1.26 fold enrichment (6-mer frequency, TF over GST control)"
same,binding signal,CRX,"3.27 fold enrichment (6-mer frequency, TF over GST control)"
same,binding signal,ETV1,"1.16 fold enrichment (6-mer frequency, TF over GST control)"
same,binding signal,ERF,"1.12 fold enrichment (6-mer frequency, TF over GST control)"
same,binding signal,ETV3L,"1.15 fold enrichment (6-mer frequency, TF over GST control)"
same,binding signal,ETS2,"1.16 fold enrichment (6-mer frequency, TF over GST control)"
same,binding signal,SPDEF,"1.31 fold enrichment (6-mer frequency, TF over GST control)"
same,binding signal,ETV7,"1.19 fold enrichment (6-mer frequency, TF over GST control)"
same,binding signal,ELF5,"1.12 fold enrichment (6-mer frequency, TF over GST control)"
same,binding signal,ETV3,"1.12 fold enrichment (6-mer frequency, TF over GST control)"
same,binding signal,ETV6,"1.19 fold enrichment (6-mer frequency, TF over GST control)"
